Drawing on PubChem BioAssay (NCATS), this text covers Potency, viability (% of control) and viability, % of control for 25 compounds.

Results filed as inconclusive are left out. Unmarked numbers belong to inactive results. The source made the active and inactive calls. Calls come from the whole dose curve; as a rule, active = well fitted cell-killing curve with a large enough effect; inconclusive = small, poorly fitted or top-dose-only effect, or effect the other way; inactive = no such curve, though single readings can be large or run the other way.

Assay [1] is described as follows: Viability qHTS for spleen associated tyrosine kinase inhibitor (SYKi) naive MV4-11 cells (AID 1963823). Note: nearly all actives have a fitted effect of over 40% in size. In outline: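 SYK inhibitor-naive MV4-11 cells, 500 per well, exposed to compounds for 72 hr at 37 C, 5% CO2. Viability read as CellTiter-Glo luminescence after 10 min at room temperature.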
Assay [2] is described as follows: Viability qHTS for spleen associated tyrosine kinase inhibitor (SYKi) drug resistant MV4-11 cells (AID 1963824). Note: nearly all actives have a fitted effect of over 35% in size. In a few lines: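 CellTiter-Glo luminescence, read 10 min after reagent addition, reports viability after a 72 hr compound exposure. Cells are an MV4-11 line made resistant to SYK inhibition, seeded at 500 per well onto compound-containing plates.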
Potency is the fitted concentration of half-maximal effect.

Turning to `CC(C)(C)S(=O)(=O)c1ccc2nccc(Nc3n[nH]c4ccc(F)cc34)c2c1`, the Potency was 7.42 µM (active) in assay [1] and 9.34 µM (active) in assay [2].
With `CC(=O)OC[C@@]12[C@H](O)C[C@]3(C)C(=CCC4[C@@]5(C)CC[C@H](O[C@@H]6O[C@H](C(=O)O)[C@@H](O[C@@H]7O[C@H](CO)[C@@H](O)[C@H](O)[C@H]7O)[C@H](O)[C@H]6O[C@@H]6O[C@H](CO)[C@@H](O)[C@H](O)[C@H]6O)[C@](C)(CO)C5CC[C@]43C)[C@@H]1CC(C)(C)[C@@H](OC(C)=O)[C@@H]2O` (stereo not given in full), the viability (% of control) in assay [1] was 96.3% [at 9.25 µM]. In assay [2], the viability, % of control is 95.8% [at 9.25 µM].
With `C=C1[C@@H]2CC[C@@]3(C)[C@H](c4ccoc4)OC(=O)C[C@]13O[C@H]1CC(=O)C(C)(C)[C@H](CC(=O)OC)[C@]12C`, the Potency result in assay [1] and in assay [2] was “inactive” in each case.
In the case of `CC(O)C(O)/C=C/C=C/C(=O)O[C@@H]1C=C(C(=O)O)[C@](O)(CO)[C@@]2(C)CCCC(C)(C)[C@H]12` (stereo not given in full), the Potency result in assay [1] and in assay [2] was “inactive” throughout.
With `CC(OC1OCCN(Cc2n[nH]c(=O)[nH]2)C1c1ccc(F)cc1)c1cc(C(F)(F)F)cc(C(F)(F)F)c1` (stereo not given), the Potency in assay [1] is 9.2 µM (active); in assay [2] it was 5.8 µM (active).
`CC(C)S(=O)(=O)c1ccc2nccc(Nc3ccc4scnc4c3)c2c1`: the Potency in assay [1] is 8.2 µM (active); in assay [2], 16.4 µM (active).
The like results for `C[C@@H]1O[C@@H](OC[C@H]2O[C@@H](OCCc3ccccc3)[C@H](O)[C@@H](O)[C@@H]2O)[C@H](O)[C@H](O)[C@H]1O` were, in that order, “inactive” and “inactive”.
The like results for `CCCc1[nH]nc2c1C(c1cc(Cl)cc(Cl)c1O)C(C#N)=C(N)O2` (stereo not given) were, in that order, 16.4 µM (active) and 16.4 µM (active).
On to `CNC(=O)COC(=O)NCCC1CCN(c2cccc(C)n2)CC1`, for which the Potency result in assay [1] and in assay [2] was “inactive” in each case.
Consider `N#C/C(=C1\Nc2ccccc2S1)c1ccnc(NCCc2cccnc2)n1`, for which the Potency in assay [1] and in assay [2] was 2.31 µM (active) in each case.
Consider `CC1C2=CC(=O)OC2(O)CC2C1CCC1C(C)(C)CCC(O)C21C` (stereo not given), for which the Potency in assay [1] is 12.8 µM (active); in assay [2] it was 4.53 µM (active).
The like results for `c1ccc2c(-c3cnn4cc(-c5ccc(OCCN6CCOCC6)cc5)cnc34)ccnc2c1` were, in that order, 1.02 µM (active) and 1.44 µM (active).
The like results for `Cc1cn2cc(C(=O)N(C)CCO)cc(NC3CCOc4cccc(C)c43)c2n1` (stereo not given) were, in that order, “inactive” and “inactive”.
For `C[C@H](NC(=O)C(C)(C)Oc1ccc(C(F)(F)F)cn1)[C@@H](Cc1ccc(Cl)cc1)c1cccc(C#N)c1`, the Potency in assay [1] was 13 µM (active); in assay [2], 9.2 µM (active).
The like results for `CCCC(=O)Nc1cccc(NC(=O)c2ccccc2Br)c1` were, in that order, “inactive” and “inactive”.
On to `COc1cc(O[C@@H]2O[C@H](CO)[C@@H](O)[C@H](O)[C@H]2O)c(CCC(=O)OC[C@H]2O[C@@H](Oc3cc(OC)c(C4OC(=O)C(C)(O)C4O)cc3CCC(=O)O)[C@H](O)[C@@H](O)[C@@H]2O)cc1C1OC(=O)C(C)(O)C1O` (stereo not given in full), for which the viability (% of control) in assay [1] was 77% [at 9.25 µM]. Further, in assay [2], the viability, % of control is 81.1% [at 9.25 µM].
Turning to `C[C@@H]1C(=O)OC[C@H]2C(C(=O)O)=C[C@@H]3CC(C)(C)C[C@]312`, the Potency result in assay [1] and in assay [2] was “inactive” in each case.
For the compound `CC1=C[C@H](O)[C@H]2C(C)(C)CCC[C@]2(C)[C@@]1(O)CO`, the Potency entry in assay [1] was “inactive”. In addition, in assay [2], the Potency is 4.11 µM (active).
On to `C[C@@H]1O[C@@H](O[C@H]2[C@H](OC(=O)[C@]34CCC(C)(C)C[C@H]3C3=CCC5[C@@]6(C)C[C@@H](O)[C@@H](O)[C@@](C)(CO)C6[C@H](O)C[C@@]5(C)[C@]3(C)CC4)OC[C@H](O)[C@@H]2O)[C@H](O)[C@H](O)[C@H]1O[C@@H]1OC[C@@H](O)[C@H](O[C@H]2O[C@H](C)[C@@H](O)[C@H](O)[C@@H]2O)[C@H]1O` (stereo not given in full), for which the viability (% of control) in assay [1] is 80.2% [at 9.25 µM]. Further, in assay [2], the viability, % of control is 77.9% [at 9.25 µM].
Regarding `O=C(Nc1ccccc1)N1CCN(c2nc(-c3ccccc3)ns2)CC1`, the Potency was 14.6 µM (active) in assay [1] and 16.4 µM (active) in assay [2].
The like results for `CC(=O)c1c(O)cc2c(c1C)C(=O)CC(O)C2` (stereo not given) were, in that order, “inactive” and “inactive”.
Consider `C=C1CC2OC(=O)C(=C)C2C(OC(=O)/C(C)=C\C)CC2(C)OC1=CC2=O` (stereo not given), for which the Potency in assay [1] and in assay [2] was 0.453 µM (active) throughout.
Take `CC(C)COc1ccc(CNC(=O)N(Cc2ccc(F)cc2)C2CCN(C)CC2)cc1`: the Potency in assay [1] is 18.4 µM (active); in assay [2] it was 13 µM (active).
The like results for `CC(=O)C1(C)CCC2C3C=C(C)C4=CC(=O)CCC4(C)C3CCC21C` (stereo not given) were, in that order, 5.8 µM (active) and 7.31 µM (active).
The like results for `CCOc1ccc(CCNC(=O)c2cc3sc(Cl)cc3n2C)cc1OCC` were, in that order, “inactive” and 1.64 µM (active).
